Results from PubChem BioAssay AID1508600 (Functional Genomics Laboratory (NCATS/FGL), 2020).
The whole screen tested about 53,000 sequences, of which about 3,700 (7%) were called active.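 How the source made its calls: active means gene knockdowns whose robust z-score for IL-1 alpha signal is at least 2 or at most -2, so actives lie on both sides; inactive means the rest.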 This excerpt belongs to a sample that is enriched for actives.

Assay: Components of the Cytosolic LPS Sensing Pathway: Gene Identification via Genome-wide siRNA Screen;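 further: robust z of the log signal after scaling to non-targeting control siRNA wells of the plate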
Conditions: RAW264.7 macrophages, IL-1a HTRF, actives lie on both sides, screened at 100 nM (by protocol), cells primed 5 h with Pam3CSK4 first
How it was run: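 RAW264.7; siRNA 100 nM final, RNAiMAX, 48h 37 degrees C; Pam3CSK4 5 h; LipidA + TransIT-TKO 24 h; IL-1a HTRF; CellTiter-Glo viability; robust z vs negative-control median.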
For UCGAGUGAAGCAGUCUCCATT against Fam189a1, the z-score was -2.13 (active). In the case of GGUGAAAUGAGAAUACUUGTT against Erap1, the z-score is reported as 1.07 (inactive). For GGGAGCUAUUUAUCCUAUUTT against Zc4h2, the z-score was 0.214 (inactive). For CCUGAAAACCAUGCAAUACTT against Tas2r125, the z-score was -2.37 (active). In the case of CCCUUCUCCACCUGAGAGUTT against Orm3, the z-score is reported as -2.25 (active). For CCCUAUUUGUCAGCGGUCUTT against Rbpms, the z-score was -1.94 (inactive). For CCUUCAUUGGUUAGCAUGUTT against Rbl2, the z-score was -0.424 (inactive). For GGAUCAGUACCCGUAUUUGTT against Plin2, the z-score was -2.38 (active). In the case of CCCUGGGUGUACAAGUCCUTT against Slc25a41, the z-score is reported as -0.084 (inactive). For GGAGAGGCAUCUUUUCCUATT against Arhgap20, the z-score was -0.338 (inactive). For CCUAAAGUCACAUCUAAGATT against Pum3, the z-score was 1.06 (inactive). In the case of GGUCCUUCGUAGUUGUGGUTT against Sp110, the z-score is reported as 1.33 (inactive). In the case of CGGUAAACUGGUUUUACUUTT against Otulin, the z-score is reported as 1.8 (inactive). For GGAAAAAUCCAAGAAGCAATT against Zc3h11a, the z-score was -1.09 (inactive). With GGCAGCAAGUUUUUUAAUCTT against Cap1 the z-score was 0.464 (inactive). For CCUUCAUGAGUCCUCUUCATT against Gaa, the z-score was -2.08 (active). With GGGAGAGACAGAAAGCUUUTT against Olfr213 the z-score was 1.61 (inactive). In the case of GGUGGAAGAUGAGAAAGAGTT against Tmem139, the z-score is reported as -1.21 (inactive). With GGUUGAAGUCACAAAAGAATT against Prkg1 the z-score was -0.619 (inactive). For GCCCUGGAUCAUUGAGUGATT against Atp2b1, the z-score was 0.749 (inactive). With CCUAAAGAAGGUCUAUGCCTT against Tmbim6 the z-score was -0.0538 (inactive). For GGCAUCAAGCAAUUCACUCTT against Zfp455, the z-score was 1.14 (inactive). In the case of CGUUUGUUACUCUUCAGCUTT against Olfr1461, the z-score is reported as -1.07 (inactive). With GGGUAGUUAUGACUAAAUUTT against Etl4 the z-score was 1.31 (inactive). With GCUUCUUAUGAAAAGAUGCTT against Epc2 the z-score was 0.463 (inactive). In the case of GCCAAAUACUUUUUUACCCTT against Slc38a2, the z-score is reported as 0.682 (inactive). With CGACCUACUCUACAGCAAATT against Brinp3 the z-score was 2.6 (active). In the case of CGGACGAUUCGUGUCAAUUTT against Ppie, the z-score is reported as 0.619 (inactive). For GGAAGAUGCCUACUUCAGATT against 4632433K11Rik, the z-score was 2.5 (active). In the case of GGUCAUUGAAAACUGUGCGTT against Sardh, the z-score is reported as -1.04 (inactive). In the case of GGAAGUAAUCAAUUUGGUGTT against Epm2aip1, the z-score is reported as 1.36 (inactive). For GGCCUUCAAAUCAUACGCUTT against Ms4a19, the z-score was 0.283 (inactive). For GGCUUCAAAGCAUGACCAGTT against Ccr1, the z-score was -0.528 (inactive). With GGGACUUAAGGUUAGACACTT against E330018D03Rik the z-score was 0.163 (inactive). For GGGUUAUCCGUAUGUUUUCTT against Olfr557, the z-score was 0.964 (inactive). With GGUACAAUACAUUCAAACATT against Serpinb6c the z-score was -0.82 (inactive). For CCGUCAGUGAAUUCUUGAATT against Birc5, the z-score was 0.342 (inactive). In the case of GGCCAGAUGACCUUGUCAUTT against Sult1e1, the z-score is reported as -1.23 (inactive). For GCUUUUGACGAGCAAGCAGTT against Eme1, the z-score was 1.47 (inactive). With GGUGUUGAAAGUCAUUGUGTT against Med27 the z-score was -0.196 (inactive). With GGACAUGGUACCACAGGAGTT against Tenm4 the z-score was 0.643 (inactive). With GCGAAAACUUCGGAUCUAUTT against Smarcd2 the z-score was 1.29 (inactive). With GGAAUACAAAGAUAGCUUCTT against Atrn the z-score was 0.786 (inactive). For CCCUCAGAUCUUUCAGUCUTT against Btbd16, the z-score was -1.01 (inactive). With AAUCUUGAGAGAUUUCUCCTT against Scd2 the z-score was -0.047 (inactive). With CGUACAUCAGAAUGUUAAUTT against Fkbp4 the z-score was 1.46 (inactive). For UAGUCACAAGGUUUGAAACTT against Fbxw24, the z-score was -0.822 (inactive). With GGUUGUGCAAGAGUAUGAATT against Nphs2 the z-score was 0.316 (inactive). For GCAAAACUUGACUACCGCCTT against Bzw1, the z-score was 2.08 (active). For GCUUCUAGUCAACAUCCAGTT against Klf15, the z-score was 2.07 (active). For GUUCUAGGCCUCCUGAAGCTT against Dohh, the z-score was -0.808 (inactive). In the case of GUAAUCACCUUAAAGAUGUTT against Cebpb, the z-score is reported as 1.32 (inactive). With GGCUGACACAAGAUGGCUGTT against Ebpl the z-score was 2.41 (active). In the case of GCCCAUAGUAUAAAAUACCTT against Dzip1, the z-score is reported as 1.06 (inactive). For CCUUAUUGAGACGAAUACGTT against Fastkd1, the z-score was -0.958 (inactive). In the case of CCAGAAGAGUACUGUUUUATT against Tpm4, the z-score is reported as 2.17 (active). In the case of AGUGCUCAUUAACUGUCGCTT against Snrpd2, the z-score is reported as -2.75 (active). In the case of GGACAGUUUACUCCAGAUATT against Foxc1, the z-score is reported as 2.84 (active). With GGUCAAUAUCCUCGGACAUTT against Hsd17b13 the z-score was -0.386 (inactive). For GGAUUGAGUCCUAUGAAGGTT against Stard3nl, the z-score was -1.09 (inactive). In the case of CCAGAUCGGGAAAAAGGGUTT against Tsn, the z-score is reported as -2.04 (active). For GGCAUUCAGGAAGUUACUGTT against Krt75, the z-score was -1.63 (inactive). With GGAUGAAUGGAAUUUACUGTT against Fbh1 the z-score was 0.406 (inactive). For GUUCGGUACAACUUUUCUGTT against Alx4, the z-score was 0.326 (inactive). In the case of GUUACAGUAUUCUAUGGGATT against Olfr1080, the z-score is reported as 0.508 (inactive). For GGUUAAAAUGUUGAUUGCUTT against Ndrg4, the z-score was -0.654 (inactive). For GGCCCAACCUUGGAUCUUUTT against Nudt22, the z-score was 0.751 (inactive). For GGUAUAUGGACUGGUGGAUTT against Hrh2, the z-score was 0.41 (inactive). In the case of GGGUGGUUAGAACAGCCACTT against Prss16, the z-score is reported as -1.21 (inactive).
